# A structure can be active in one record and inactive in another. Activity calls are given as the source filed them. Rule for the calls: active = hit-call score of the fitted dose curve at least 0.9, where 1 is the maximum; inactive = score below 0.9.
# Read-out: Thyroid Hormone Responsive (THRSP), THRSP (gene 7069)
# Assay: LTEA_HepaRG_THRSP: Life Technologies and Expression Analysis (LTEA) Assay for Thyroid Hormone Responsive (THRSP) using HepaRG (AID 2283536)
# Conditions: mRNA level, 48 h; actives raise or lower the signal
# Experimental: LTEA_HepaRG is a cell based, multiplexed-readout assay that uses HepaRG, a human liver cell line, with measurements taken at 48 hours after chemical dosing on a 96-well plate.LTEA_HepaRG_THRSP is one of 102 assay component(s) measured in the LTEA HepaRG cell culture assay. It is a marker of NR mediated metabolism.Data from the assay component LTEA_HepaRG_THRSP was analyzed into 1 endpoint. This assay endpoint, LTEA_HepaRG_THRSP, was analyzed with bidirectional fitting relative to DMSO as the negative control and baseline of activity. Using a type of inducible reporter, measures of mRNA induction for gain or loss-of-signal activity can be used to understand regulation of transcription factor activity. To generalize the intended target to other relatable targets, this assay endpoint is annotated to the growth factor intended target family, where the subfamily is NR mediated metabolism.
# A total of 1060 chemcials from the ToxCast library were tested in eight-point concentration-response experiments. Cell culture and cytotoxicity assays were conducted at Thermo Fisher Scientific's Custom Services facility (Madison, WI). A single lot of human HepaRG cells (Thermo Fisher Scientific, Frederick, MD) was used for the cell culture experiments. 96-well format collagen type I coated plates of human HepaRG cells were prepared using established methods. Briefly, cryopreserved HepaRG cells were thawed, plated at a density of approximately 100,000 cells/well in HepaRG Thaw, Plate, and General Purpose media (HPRG770, Thermo Fisher Scientific), and incubated for 48 hours. 0.5% DMSO was selected as vehicle control to balance the requisite need of DMSO in HepaRG cultures to maintain differentiation (for example, baseline metabolism, proportions of hepatocytes vs. cholangiocytes), while enabling further hepatic receptor pathway activation (for example, PXR and CAR) in response to chemical exposure. 48 hours after plating, the culture medium was replaced with HepaRG Serum-Free Incudtion Media. Cells were exposed to each test chemical in duplicate and maintained in CO2 incubators for another 48 hours. Chemical plates were thawed to room temperature and 200x concentrations of treatment groups were prepared. 8-point conentration-reponse curves were made with the highest exposure at 100 uM, followed by half-log dilutions, all in 0.5% DMSO. Each test plate contained variouse controls, induction positive controls (1mM phenobarbital), cytotoxicity positive controls ([…] aflatoxin B1), vehicle controls (0.5% DMSO), and total lysis controls (0.5% DMSO). Cell morphology images were taken using an Essen IncuCyte FLR automated microscope, with six 96-well plates imaged in about 24 minutes. Images were captured and exported and JPEG files. Spent culture media was transfered to black-well plates for the LDH assay, and remaining media was sorted at -80 C for later use. Cells were treated with RLT buffer and frozen until shipped for gene expression analysis. Total RNA was isolated from the cell suspension in 75 uL of Buffer RLT (Qiagen, Germantown, MD 20874) by Quintiles/Expression Analysis (Durham, NC) using a custom isolation procedure. Total RNA from each plate well was transferred to a preamplification plate. Fluidigm's 96.96 Dynamic ArrayTM (Fluidigm, Amsterdam, the Netherlands) technology was used for gene expression analyses by quantitative reverse transcription polymerase chain reaction (qRT-PCR, performed by Quintiles/Expression Analysis, Durham, NC)89. Standard TaqManTM Assays (Applied Biosystems/ThermoFisher Scientific, Foster City, CA) were used to assess the expression of 93 genes selected based on their selectivity and sensitivity to important hepatic receptors known to be modulated by environmental chemicals; importance in human hepatocyte functionality; and hepatotoxicity. […]
SMILES,outcome,AC50
C[C@]12CCC(=O)C[C@@H]1CC[C@@H]1[C@@H]2CC[C@]2(C)[C@@H](O)CC[C@@H]12,inactive,
COc1cc(-c2ccc(N)c(OC)c2)ccc1N,inactive,42.9 µM (active)
O=C1C2(Cl)C3(Cl)C4(Cl)C(Cl)(Cl)C5(Cl)C3(Cl)C1(Cl)C5(Cl)C24Cl (configuration not stated),,9.2 µM (active)
ClCC(Cl)CCl,inactive,
CCC(=O)C(CC(C)N(C)C)(c1ccccc1)c1ccccc1 (configuration not stated),,17.8 µM (active)
ClC1(Cl)C2(Cl)C3(Cl)C4(Cl)C(Cl)(Cl)C5(Cl)C3(Cl)C1(Cl)C5(Cl)C24Cl (configuration not stated),inactive,
CCOP(=S)(OCC)Oc1nc(Cl)c(Cl)cc1Cl,inactive,
CC(C)(OO)c1ccccc1,inactive,
O=C(O)C(F)(F)C(F)(F)C(F)(F)C(F)(F)C(F)(F)C(F)(F)F,inactive,
CC(C)(C)CC(C)(C)c1ccc(O)cc1,inactive,
CCCCCCCCc1ccc(O)cc1,inactive,
C[C@@H]1C[C@@H]([C@H](O)CC2CC(=O)NC(=O)C2)C(=O)[C@@H](C)C1,,7.51 µM (active)
CC(C)(c1ccccc1)c1ccc(O)c(C(C)(C)c2ccccc2)c1,,12.7 µM (active)
CC12CC1(C)C(=O)N(c1cc(Cl)cc(Cl)c1)C2=O (configuration not stated),inactive,
C=CC(=O)OCCCCCC(C)C,inactive,
O=C(O)C(F)(F)C(F)(F)C(F)(F)C(F)(F)C(F)(F)C(F)(F)C(F)(F)C(F)(F)C(F)(F)C(F)(F)F,inactive,

SMILES,outcome,AC50
O=c1[nH]c(=O)[nH]c(=O)[nH]1,inactive,
NC(=O)O,inactive,
Oc1cccc2cccnc12,inactive,
CCOP(=S)(OCC)SCSP(=S)(OCC)OCC,,50 µM (active)
O=[N+]([O-])c1ccc(O)c([N+](=O)[O-])c1,,9.32 µM (active)
O=C(O)C(Cl)(Cl)Cl,inactive,
CN(C)N=O,inactive,
Cn1sc(Cl)cc1=O,inactive,
CCN1CCC2(CC1)COc1cc3c(cc12)N(C(=O)c1ccc(-c2ccc(-c4nnc(C)o4)cc2C)cc1)CC3,,46.8 µM (active)
CCC(C)(C)c1ccc(O)c(C(C)(C)CC)c1,inactive,
O=C(Nc1ccc2[nH]ccc2c1)c1cc2cc(F)ccc2n1Cc1cccc(F)c1,,28.3 µM (active)
Cc1ccccc1N,inactive,
CC(C)(C)c1cc(O)ccc1O,inactive,
C=C(C)C(=O)[O][Sn]([CH2]CCC)([CH2]CCC)[CH2]CCC,,0.381 µM (active)
CC(=O)[O][Hg][c]1ccccc1,,2.11 µM (active)
